Compounds without any hit were thinned out: in the full panel of roughly 83,000, 20% have a hit.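 How to read the values: 0–100, growth inhibition (40 = 60% inhibited); 0, no net growth; -100 to 0, cell death (-40 = 40% of starting cells died; -100 = all dead).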 Active and inactive are the calls of the source.
Test system: M14 melanoma
Assay: NCI-60 one-dose screen, 48 h (100 = growth as untreated, 0 = no growth, -100 = all killed)
Details: 10 µM unless noted
Experimental: Growth inhibition of the M14 human tumor cell line is measured as a screen for anti-cancer activity. Cells are grown in 96 well plates and exposed to the test compound for 48 hours. Compounds are tested at a single concentration, which is 10^-5 M for most compounds. The reported endpoint is percent growth (GI% or GIPRCNT), where numbers from 0 - 100% represent growth inhibition, and numbers from -100% - 0 represent cell death. For example, a value of 40 represents 60% growth inhibition. A value of 0 means no net growth occurred over the course of the experiment. A value of -40 indicates 40% of cells at the beginning of the experiment died by the end of the experiment. A value of -100 means all cells are dead at the end of the experiment.
NCI-60 Human Tumor Cell Lines Screen was performed using the standard one-dose NCI protocol, which is described in more detail at https://dtp.cancer.gov/discovery_development/nci-60/default.htm.
Compounds with GIPRCNT values below 10 were considered active. Activity score was based on GIPRCNT using the following formula: […]
Score is 0 for GIPRCNT values of 100 or above, 50 for GIPRCNT values of 0, and 100 for GIPRCNT values of -100.

SMILES	growth
COc1cc(/C=C/[N+](=O)[O-])cc(OC)c1	-30.1% (active)
ClCCN(CCCl)c1ccc(/C=N/Nc2ncnc3nc[nH]c23)cc1	76.7% (inactive)
CCCC(C)C1(CC)C(=O)NC(=O)N(C)C1=O (stereo not given)	101% (inactive)
CC12CCC(O)CC1=CCC1C2CCC2(C)C(O)CCC12 (stereo not given)	106% (inactive)
CC(C)[C@]12O[C@H]1[C@@H]1O[C@]13[C@]1(O[C@H]1C[C@H]1c4c(C(=O)c5ccccc5)oc(OC(=O)c5ccccc5)c4CC[C@@]13C)[C@@H]2O	-73.7% (active)
CN1CCC(c2c[nH]c3ccccc23)C1 (stereo not given)	93% (inactive)
COC(=O)CC[C@H](Cc1ccccc1)NC(=O)c1csc([C@@H](C[C@H](C(C)C)N(C)C(=O)[C@@H](NC(=O)[C@H]2CCCCN2C)C(C)C)OC(C)=O)n1	20.2% (inactive)
CC(=O)ONc1ccc([N+](=O)[O-])c(C(F)(F)F)c1	98.8% (inactive)
c1cc2c(c3c1CCNC3)OCO2	101% (inactive)
CCCCC1(CCC)C(=O)NC(=S)NC1=O	106% (inactive)
COc1ccc([As]=[As]c2ccc(OC)c(NCS(=O)(=O)O)c2)cc1NCS(=O)(=O)O (stereo not given)	19.2% (inactive)
CC1(C)N=C(N)N=C(N)N1c1cccc(CCCCc2ccc(Cl)c(S(=O)(=O)F)c2)c1	39% (inactive)
CC(=O)O[C@H]1C(=O)[C@@]2(C)[C@H]([C@H](OC(=O)c3ccccc3)[C@]3(O)C[C@H](OC(=O)[C@H](OC(=O)OC[C@H]4COC(C)(C)O4)[C@@H](NC(=O)c4ccccc4)c4ccccc4)C(C)=C1C3(C)C)[C@]1(OC(C)=O)CO[C@@H]1C[C@@H]2O	-19% (active)
COc1ccc(/C=C\c2cc(OC)c(OC)c(OC)c2)cc1NS(=O)(=O)c1ccc(Cl)cc1	62.4% (inactive)
CSc1nc(Cl)cc(N2CC2)n1	114% (inactive)
NC(=S)c1cn(C2OC(CO)C(O)C2O)c2ncnc(N)c12 (stereo not given)	-57.9% (active)
CCC1CC(O)c2c(O)c3c(c(O)c2C1O)C(=O)c1cccc(O)c1C3=O (stereo not given) (tested in a mixture with another compound)	-97.1% (active)
COC(=O)[C@@H](C)C[C@H](Cc1ccccc1)NC(=O)c1csc([C@@H](C[C@H](C(C)C)N(C)C(=O)[C@@H](NC(=O)[C@H]2CCCCN2C)C(C)C)OC(C)=O)n1	-32.1% (active)
Cc1cc(C)c(CBr)c(C)c1	109% (inactive)
O=C(c1cccc(O)c1O)c1cn(Cc2ccc(F)cc2)c2cccc(O)c12	-64.3% (active)

SMILES	growth
O=C1OCCC1Br (stereo not given)	109% (inactive)
CNC(=O)Oc1ccc(C(C)(C)C)cc1OC(=O)NC	93.3% (inactive)
O=C(CN1CCN(C(=O)c2ccco2)CC1)Nc1ccc(Cl)cc1C(=O)c1ccccc1Cl	90.4% (inactive)
CCCCCSC1C2C(=O)C(Br)=CC13CCNc1c(O)c4c5c(c13)=[N+]2CCC=5C=N4 (stereo not given)	-92.6% (active)
COc1ccc2c(c1)c(-c1nc(-c3c[nH]c4ncccc34)cs1)cn2CCCCN1CCCCC1	-88% (active)
CCN(CCO)C(Cc1ccccc1)c1ccccc1 (stereo not given)	89% (inactive)
CCCCCCCCCCCCCCCCCC1OC[C@H](COC(=O)O[C@@H](C(=O)O[C@H]2C[C@@]3(O)[C@@H](OC(=O)c4ccccc4)[C@@H]4[C@]5(OC(C)=O)CO[C@@H]5C[C@H](O)[C@@]4(C)C(=O)[C@H](OC(C)=O)C(=C2C)C3(C)C)[C@@H](NC(=O)c2ccccc2)c2ccccc2)O1 (stereo not given in full)	29.6% (inactive)
CC[C@H](C)[C@H](NC(=O)[C@H]1CCCCN1C)C(=O)N(C)[C@H](C[C@@H](OC(C)=O)c1cccc(C(=O)N[C@@H](Cc2ccccc2)C[C@H](C)C(=O)O)n1)C(C)C	10% (inactive)
Cc1cc(N(CCCl)CCCl)ccc1C=Nc1ccc(-c2csc(Cc3ccccc3)n2)cc1	79.8% (inactive)
O=C(O)c1c(Cl)n(Cc2ccc(O)cc2)c2ccc(O)cc12	98% (inactive)
O=C(Nc1ccc([N+](=O)[O-])cc1)C(Cl)(Cl)Cl	94.1% (inactive)
CC(=O)Nc1nc2c(s1)CC[C@@]1(C)C2=CC[C@H]2[C@@H]3CC[C@H](O)[C@@]3(C)CC[C@@H]21	36% (inactive)
Cc1cc(N(CCCl)CCCl)ccc1C=Nc1ccccc1-c1ccccc1	75.8% (inactive)
COC(=O)[C@H](C[C@H](Cc1ccccc1)NC(=O)c1csc([C@@H](C[C@H](C(C)C)N(C)C(=O)[C@@H](NC(=O)[C@H]2CCCCN2C)C(C)C)OC(C)=O)n1)NC(=O)OCc1ccccc1	-48.4% [8.5 µM] (active)
COc1ccc2c(c1)c(-c1nc(-c3cn(C)c4ncccc34)cs1)cn2CCCCN1CCCCC1	-79.1% (active)
CC1=C2[C@@H](CC1)[C@]1(C)O[C@@](C(C)C)(C[C@H]1O)[C@H]2OC(=O)C1CC1c1ccccc1 (stereo not given in full)	90.9% (inactive)
C/C(=C\c1ccn(-c2ccc(N)c(F)c2)n1)[C@@H]1C[C@@H]2O[C@]2(C)CCC[C@H](C)[C@H](O)[C@@H](C)C(=O)C(C)(C)[C@@H](O)CC(=O)O1	13.3% (inactive)
NC(CCl)CCl	94.6% (inactive)
O=[N+]([O-])c1cc(I)cc([N+](=O)[O-])c1	98.8% (inactive)
CCN1C(=O)C(=C/C=C/c2ccccc2)C(=O)N(CC)C1=O	82.5% (inactive)

Source: PubChem BioAssay (NCI)
